Data published in the supplement of paper PMC11732987, “Enantioselective OTUD7B fragment discovery through chemoproteomics screening and high-throughput optimisation” (Communications Chemistry, 2025).

Experiments:
Assay in all cases: log2 ratio of Biotin-Ahx-Ub-VS probe labelling (fragment/DMSO); higher = less target engagement (more negative = stronger competition), active = hit call of the paper (q ≤ 0.05, log2 ratio ≤ -1)
Conditions in all cases: compound concentration: 200 uM; treatment time: 3 h
USP34 = USP34 (UniProt Q70CQ2)
Chain of USP34 (Q70CQ2 whole entry, the tested form may be a part): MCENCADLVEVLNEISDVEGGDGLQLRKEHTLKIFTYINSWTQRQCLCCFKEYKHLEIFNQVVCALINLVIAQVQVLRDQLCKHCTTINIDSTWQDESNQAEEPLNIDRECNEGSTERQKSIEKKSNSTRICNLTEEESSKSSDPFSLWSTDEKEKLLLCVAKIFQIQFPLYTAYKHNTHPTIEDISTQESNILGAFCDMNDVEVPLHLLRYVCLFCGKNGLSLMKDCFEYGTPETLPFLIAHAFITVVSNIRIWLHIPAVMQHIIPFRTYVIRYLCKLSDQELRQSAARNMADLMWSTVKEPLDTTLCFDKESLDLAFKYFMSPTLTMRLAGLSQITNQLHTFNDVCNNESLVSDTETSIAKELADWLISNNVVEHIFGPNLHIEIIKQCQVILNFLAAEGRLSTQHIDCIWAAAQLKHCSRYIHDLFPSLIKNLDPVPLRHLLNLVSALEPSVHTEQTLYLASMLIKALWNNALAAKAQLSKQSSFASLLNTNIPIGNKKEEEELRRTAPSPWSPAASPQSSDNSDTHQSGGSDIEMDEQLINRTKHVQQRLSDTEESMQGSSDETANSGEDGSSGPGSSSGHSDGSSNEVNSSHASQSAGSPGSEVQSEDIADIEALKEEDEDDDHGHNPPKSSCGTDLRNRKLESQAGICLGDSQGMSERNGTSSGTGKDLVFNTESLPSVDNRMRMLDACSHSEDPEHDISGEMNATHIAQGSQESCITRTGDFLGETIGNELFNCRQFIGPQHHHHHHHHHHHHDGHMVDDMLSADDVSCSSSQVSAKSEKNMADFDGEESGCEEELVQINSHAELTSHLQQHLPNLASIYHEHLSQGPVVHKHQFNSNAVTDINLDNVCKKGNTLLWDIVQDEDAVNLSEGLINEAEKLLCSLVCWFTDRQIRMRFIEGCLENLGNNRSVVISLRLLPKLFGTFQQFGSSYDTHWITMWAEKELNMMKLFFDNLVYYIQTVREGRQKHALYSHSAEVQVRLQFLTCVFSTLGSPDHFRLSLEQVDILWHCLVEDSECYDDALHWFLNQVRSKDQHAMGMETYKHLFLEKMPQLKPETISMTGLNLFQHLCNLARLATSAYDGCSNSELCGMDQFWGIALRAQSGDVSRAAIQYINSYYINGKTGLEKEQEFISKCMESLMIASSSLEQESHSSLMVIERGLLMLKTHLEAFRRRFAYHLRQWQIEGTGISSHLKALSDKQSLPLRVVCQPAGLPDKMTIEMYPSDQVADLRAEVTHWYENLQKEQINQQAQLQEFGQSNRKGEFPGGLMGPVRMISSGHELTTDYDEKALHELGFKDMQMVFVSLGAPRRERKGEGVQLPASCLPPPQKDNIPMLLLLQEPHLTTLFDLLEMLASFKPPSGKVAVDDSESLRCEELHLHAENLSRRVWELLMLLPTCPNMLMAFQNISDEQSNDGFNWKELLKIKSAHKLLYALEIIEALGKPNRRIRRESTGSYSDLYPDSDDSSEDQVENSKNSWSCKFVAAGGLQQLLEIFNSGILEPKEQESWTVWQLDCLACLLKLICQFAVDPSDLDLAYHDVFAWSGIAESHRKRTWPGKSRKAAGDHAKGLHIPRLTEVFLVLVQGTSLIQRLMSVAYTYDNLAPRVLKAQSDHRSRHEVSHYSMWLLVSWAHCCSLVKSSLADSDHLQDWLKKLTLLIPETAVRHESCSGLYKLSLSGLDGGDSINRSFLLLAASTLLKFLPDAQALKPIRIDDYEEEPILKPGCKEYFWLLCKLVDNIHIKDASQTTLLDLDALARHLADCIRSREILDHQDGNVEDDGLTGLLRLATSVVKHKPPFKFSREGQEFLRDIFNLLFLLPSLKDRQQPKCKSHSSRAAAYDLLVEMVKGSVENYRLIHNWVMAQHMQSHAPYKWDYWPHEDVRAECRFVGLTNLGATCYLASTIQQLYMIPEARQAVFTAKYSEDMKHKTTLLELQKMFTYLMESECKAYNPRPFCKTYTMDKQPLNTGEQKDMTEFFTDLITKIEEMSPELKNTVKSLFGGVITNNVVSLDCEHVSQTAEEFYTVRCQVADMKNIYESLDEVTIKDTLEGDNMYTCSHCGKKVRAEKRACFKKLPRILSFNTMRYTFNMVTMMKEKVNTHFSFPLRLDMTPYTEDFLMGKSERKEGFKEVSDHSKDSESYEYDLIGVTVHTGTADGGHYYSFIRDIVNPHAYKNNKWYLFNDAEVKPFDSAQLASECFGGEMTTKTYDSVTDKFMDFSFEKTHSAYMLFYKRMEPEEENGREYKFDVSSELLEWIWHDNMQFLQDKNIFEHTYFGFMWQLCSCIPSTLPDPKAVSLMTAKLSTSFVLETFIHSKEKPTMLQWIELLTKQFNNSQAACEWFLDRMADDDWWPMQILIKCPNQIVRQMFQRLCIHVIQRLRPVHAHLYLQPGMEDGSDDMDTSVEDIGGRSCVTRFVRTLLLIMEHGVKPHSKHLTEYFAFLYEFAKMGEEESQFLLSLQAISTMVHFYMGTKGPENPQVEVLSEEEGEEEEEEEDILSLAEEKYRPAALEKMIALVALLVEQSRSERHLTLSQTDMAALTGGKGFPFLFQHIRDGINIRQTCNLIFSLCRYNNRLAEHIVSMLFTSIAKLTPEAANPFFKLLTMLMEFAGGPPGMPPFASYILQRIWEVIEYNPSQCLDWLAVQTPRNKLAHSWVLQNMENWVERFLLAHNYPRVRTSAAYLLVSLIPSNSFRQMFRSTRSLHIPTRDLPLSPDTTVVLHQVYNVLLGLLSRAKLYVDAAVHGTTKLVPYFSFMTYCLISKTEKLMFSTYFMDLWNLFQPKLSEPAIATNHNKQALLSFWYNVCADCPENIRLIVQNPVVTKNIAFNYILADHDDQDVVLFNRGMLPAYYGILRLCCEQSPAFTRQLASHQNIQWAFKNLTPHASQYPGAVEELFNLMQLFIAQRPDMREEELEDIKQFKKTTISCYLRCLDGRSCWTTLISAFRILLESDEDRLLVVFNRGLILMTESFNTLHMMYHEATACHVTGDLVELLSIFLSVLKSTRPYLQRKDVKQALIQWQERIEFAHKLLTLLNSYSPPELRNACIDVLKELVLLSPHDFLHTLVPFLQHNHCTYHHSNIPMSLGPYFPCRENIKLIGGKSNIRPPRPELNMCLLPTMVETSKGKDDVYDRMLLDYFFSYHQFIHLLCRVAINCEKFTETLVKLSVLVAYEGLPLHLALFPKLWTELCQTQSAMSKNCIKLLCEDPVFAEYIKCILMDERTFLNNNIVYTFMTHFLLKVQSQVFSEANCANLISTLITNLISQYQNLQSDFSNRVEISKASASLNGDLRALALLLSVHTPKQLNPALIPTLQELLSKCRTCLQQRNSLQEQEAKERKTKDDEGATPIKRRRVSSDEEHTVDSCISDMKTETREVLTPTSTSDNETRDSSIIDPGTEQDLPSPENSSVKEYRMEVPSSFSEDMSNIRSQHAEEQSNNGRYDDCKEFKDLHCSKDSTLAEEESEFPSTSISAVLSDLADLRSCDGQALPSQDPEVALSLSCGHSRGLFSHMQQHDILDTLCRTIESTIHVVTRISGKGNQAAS
Outline: (§1)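 Triplicate samples of HEK293T lysate, 495 µg each, received fragment at 200 µM or vehicle for 3 h, followed by Biotin-Ahx-Ub-VS (0.5 µM final) for 1 h. After NeutrAvidin enrichment of labelled DUBs and LysC/trypsin digestion, peptides were run by diaPASEF LC-MS/MS. The values are average log2 fragment/vehicle ratios from global-median-normalised Spectronaut label-free quantities, tested by unpaired t-test on proteins having ≥2 unique peptides.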

USP36 = molecular target: T1, USP36 (UniProt Q9P275)
T1 sequence (whole entry): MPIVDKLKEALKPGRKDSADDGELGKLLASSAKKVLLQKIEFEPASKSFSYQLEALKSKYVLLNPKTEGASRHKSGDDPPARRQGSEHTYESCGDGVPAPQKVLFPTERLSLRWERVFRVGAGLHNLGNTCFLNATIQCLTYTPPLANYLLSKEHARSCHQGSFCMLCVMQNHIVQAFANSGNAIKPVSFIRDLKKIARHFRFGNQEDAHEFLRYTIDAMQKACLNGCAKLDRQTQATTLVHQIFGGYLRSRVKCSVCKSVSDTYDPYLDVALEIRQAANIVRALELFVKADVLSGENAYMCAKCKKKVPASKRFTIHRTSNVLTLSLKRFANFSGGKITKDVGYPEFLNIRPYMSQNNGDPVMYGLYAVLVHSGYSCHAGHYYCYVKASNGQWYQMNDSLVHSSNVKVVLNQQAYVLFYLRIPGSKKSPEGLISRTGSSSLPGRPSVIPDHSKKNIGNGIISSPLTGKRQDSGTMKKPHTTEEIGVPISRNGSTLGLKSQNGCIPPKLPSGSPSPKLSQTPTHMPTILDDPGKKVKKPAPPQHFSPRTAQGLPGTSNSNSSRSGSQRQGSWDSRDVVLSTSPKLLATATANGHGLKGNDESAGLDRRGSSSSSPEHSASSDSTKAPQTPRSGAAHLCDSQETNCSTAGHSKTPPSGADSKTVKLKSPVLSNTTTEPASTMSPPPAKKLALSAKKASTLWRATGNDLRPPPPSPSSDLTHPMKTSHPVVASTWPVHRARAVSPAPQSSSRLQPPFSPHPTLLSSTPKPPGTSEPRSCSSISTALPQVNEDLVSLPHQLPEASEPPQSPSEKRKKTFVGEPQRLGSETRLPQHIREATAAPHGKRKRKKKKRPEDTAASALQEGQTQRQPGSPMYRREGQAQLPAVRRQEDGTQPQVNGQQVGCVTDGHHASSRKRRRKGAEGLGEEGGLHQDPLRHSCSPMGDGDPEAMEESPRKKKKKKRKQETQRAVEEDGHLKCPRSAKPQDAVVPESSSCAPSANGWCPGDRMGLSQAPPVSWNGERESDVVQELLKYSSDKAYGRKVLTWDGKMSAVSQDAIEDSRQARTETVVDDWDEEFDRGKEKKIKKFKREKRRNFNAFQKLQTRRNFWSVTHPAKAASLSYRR
Outline: as §1

USP38 = molecular target: T2, USP38 (UniProt Q8NB14)
T2 sequence (whole entry): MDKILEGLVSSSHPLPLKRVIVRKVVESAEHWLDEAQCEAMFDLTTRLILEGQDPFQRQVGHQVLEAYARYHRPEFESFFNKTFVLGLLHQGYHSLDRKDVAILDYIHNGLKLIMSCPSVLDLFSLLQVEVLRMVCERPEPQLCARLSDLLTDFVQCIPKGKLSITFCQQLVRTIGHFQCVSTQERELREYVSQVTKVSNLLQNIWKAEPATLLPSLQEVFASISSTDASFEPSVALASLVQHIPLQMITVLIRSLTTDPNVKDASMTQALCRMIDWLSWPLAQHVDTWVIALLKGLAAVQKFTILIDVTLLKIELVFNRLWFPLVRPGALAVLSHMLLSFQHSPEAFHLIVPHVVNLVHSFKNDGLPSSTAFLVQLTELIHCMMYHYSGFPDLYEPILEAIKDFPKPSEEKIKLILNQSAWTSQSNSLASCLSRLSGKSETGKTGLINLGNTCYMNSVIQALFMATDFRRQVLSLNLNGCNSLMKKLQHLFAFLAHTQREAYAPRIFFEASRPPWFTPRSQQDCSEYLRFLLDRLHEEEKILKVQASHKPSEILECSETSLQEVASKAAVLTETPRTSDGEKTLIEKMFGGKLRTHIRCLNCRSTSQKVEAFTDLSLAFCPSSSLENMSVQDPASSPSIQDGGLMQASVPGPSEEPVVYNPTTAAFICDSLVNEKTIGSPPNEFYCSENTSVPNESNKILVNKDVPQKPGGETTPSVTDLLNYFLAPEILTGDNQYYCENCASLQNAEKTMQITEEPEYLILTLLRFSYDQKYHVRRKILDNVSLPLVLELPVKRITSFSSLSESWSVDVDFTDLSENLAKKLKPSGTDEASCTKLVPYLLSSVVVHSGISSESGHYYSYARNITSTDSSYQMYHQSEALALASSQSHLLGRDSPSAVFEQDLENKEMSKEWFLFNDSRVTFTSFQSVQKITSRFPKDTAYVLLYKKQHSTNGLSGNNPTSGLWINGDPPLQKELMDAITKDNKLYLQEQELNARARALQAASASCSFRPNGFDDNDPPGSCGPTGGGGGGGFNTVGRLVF
Outline: as §1

USP39 = molecular target: T3, USP39 (UniProt Q53GS9)
T3 sequence (whole entry): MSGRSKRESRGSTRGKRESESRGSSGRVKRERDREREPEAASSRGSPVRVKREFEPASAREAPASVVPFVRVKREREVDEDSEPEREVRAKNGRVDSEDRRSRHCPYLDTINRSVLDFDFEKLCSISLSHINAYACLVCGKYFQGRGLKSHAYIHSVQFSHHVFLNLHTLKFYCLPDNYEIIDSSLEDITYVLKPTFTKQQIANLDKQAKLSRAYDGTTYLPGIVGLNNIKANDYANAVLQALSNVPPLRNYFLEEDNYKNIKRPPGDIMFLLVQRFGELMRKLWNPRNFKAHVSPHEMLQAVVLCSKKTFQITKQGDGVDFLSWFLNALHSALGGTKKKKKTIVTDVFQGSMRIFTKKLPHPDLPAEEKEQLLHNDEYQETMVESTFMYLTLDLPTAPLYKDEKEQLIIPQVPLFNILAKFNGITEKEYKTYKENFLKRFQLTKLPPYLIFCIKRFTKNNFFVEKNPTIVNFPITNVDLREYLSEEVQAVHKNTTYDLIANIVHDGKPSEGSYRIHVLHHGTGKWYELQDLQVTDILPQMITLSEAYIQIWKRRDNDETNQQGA
Outline: as §1

USP4 = molecular target: T4, USP4 (UniProt Q13107)
T4 sequence (whole entry): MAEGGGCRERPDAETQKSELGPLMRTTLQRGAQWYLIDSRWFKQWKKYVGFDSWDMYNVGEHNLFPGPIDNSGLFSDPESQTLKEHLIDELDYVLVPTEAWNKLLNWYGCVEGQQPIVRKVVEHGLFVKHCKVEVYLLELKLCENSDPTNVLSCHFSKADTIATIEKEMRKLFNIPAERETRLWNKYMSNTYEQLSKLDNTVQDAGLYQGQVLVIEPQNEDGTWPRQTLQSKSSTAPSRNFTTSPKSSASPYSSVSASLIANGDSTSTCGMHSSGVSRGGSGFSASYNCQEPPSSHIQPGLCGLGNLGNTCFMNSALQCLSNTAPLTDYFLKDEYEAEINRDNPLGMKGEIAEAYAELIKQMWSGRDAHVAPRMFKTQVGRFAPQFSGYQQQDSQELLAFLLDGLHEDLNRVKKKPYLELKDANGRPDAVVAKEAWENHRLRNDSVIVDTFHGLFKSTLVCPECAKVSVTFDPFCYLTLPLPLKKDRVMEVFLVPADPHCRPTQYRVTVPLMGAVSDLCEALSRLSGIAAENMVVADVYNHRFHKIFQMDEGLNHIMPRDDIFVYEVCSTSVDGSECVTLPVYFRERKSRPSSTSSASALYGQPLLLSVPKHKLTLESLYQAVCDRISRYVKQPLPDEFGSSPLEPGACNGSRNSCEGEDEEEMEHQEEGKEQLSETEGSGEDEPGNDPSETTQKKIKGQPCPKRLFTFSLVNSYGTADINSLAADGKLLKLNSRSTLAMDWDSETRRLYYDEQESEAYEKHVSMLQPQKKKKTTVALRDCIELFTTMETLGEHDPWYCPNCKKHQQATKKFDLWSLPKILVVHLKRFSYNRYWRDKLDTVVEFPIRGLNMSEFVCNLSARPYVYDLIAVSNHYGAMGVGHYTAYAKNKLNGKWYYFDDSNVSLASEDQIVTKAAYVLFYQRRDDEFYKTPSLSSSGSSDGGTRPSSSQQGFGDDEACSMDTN
Outline: as §1

Measured: log2 ratio of Biotin-Ahx-Ub-VS probe labelling

O=C(CCl)N(Cc1ccsc1)C1CC1
inactive: USP34 -0.211 | USP36 0.266 | USP38 0.00214 | USP39 -0.0741 | USP4 -0.116
